# Test results as given in the supplement of paper PMC11417369.
# ± gives the standard deviation of the averaged measurements. Whole data set: some 25,000 sequences, median “ln(normalized median fluorescence intensity)” near 8.6, cut for the highest 2% near 10. Only a selection was taken, and the highest values are over-represented in it overall.
# Tested on: PfAP2-EXP AP2 domain (GST-tagged)
# Assay: gcPBM binding intensity (ln(normalized median fluorescence intensity)); higher = stronger DNA binding
# In short: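 DNA-binding domains from P. falciparum, fused to GST and produced in E. coli, were put on an Agilent 4 × 180k double-stranded probe array for 1 h in 1× PBS holding 1% milk, 0.2 mg/ml BSA, 0.5% salmon testes DNA and 0.03% Triton X-100. Probes were primer-extended, 36 bp long and drawn from intergenic genomic regions, with negative controls included. After Alexa488 anti-GST antibody detection and a 488 nm scan, binding intensity was set as the highest Masliner-normalised natural-log median intensity across replicate spots of either probe orientation.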
row,Sequence,gcPBM binding intensity (ln)
1,AATACACAAATATATTGTACATATATATATATATAT [XGTACX_site2440],9.85 ± 0.34
2,AAAAATATTATAAGCACACATATATATATATATATA [CACACA_site2458],10.3 ± 0.28
3,CAAGAATAAAAATACAAGCACACATGTATGAAATAT [CACACA_site3214],8.91 ± 0.42
4,ATATTTAAATGGATCACACATATATATATATATATA [CACACA_site5255],10.3 ± 0.3
5,ACAATAAAATATGGCACACATATATATATATATTTA [CACACA_site3],8.43 ± 0.34
6,ATTAATTATGTATTTCAACAAAGAAGTGTTATATAT [GTGCAC_negctrl_site215],8.49 ± 0.35
7,CTAAAATACGGACACACACACACATATATATATATA [CACACA_site6138],10.3 ± 0.15
8,TATATATTATATATATGTACATATTGTTGTGTATAT [XGTACX_site767],8.63 ± 0.29
9,AAAAAAAAAAAATACACACACATATATATATATATA [CACACA_site2224],10.2 ± 0.23
10,TGCATTTTCCTATTTGCATGCAATTAAAATATAGAA [TGCATGCA_site862],10.2 ± 0.24
11,ATATATATATATATATGTACATAAATATAAATTTAA [XGTACX_site8715],10.2 ± 0.24
12,TAAAAAATTTTATATTCACACACATATATATATATA [CACACA_site8109],10.1 ± 0.31
13,AAAAAAAAAAAGCACACACACATATGCGTATATATA [CACACA_site954],8.49 ± 0.57
14,AAAAAAAAATTAAAAACACACATATAAATAAATATA [CACACA_site6845],8.48 ± 0.48
15,AGTATACATATATATACACACACATATATATATATA [CACACA_site7883],9.98 ± 0.62
16,AATATAATATAATGCACACATAAAACAAAAAAAAAA [CACACA_site3012],8.82 ± 0.47
17,TTTTTTTATTAATGTAGTACAATATAATGTTATATT [XGTACX_site2295],8.54 ± 0.29
18,CATACATACGGACACACACACATATATATATATATA [CACACA_site5598],10.2 ± 0.41
19,GGGGGGGGAGGGTGAATACACACGTAATAATCATAA [CACACA_site1716],10.8 ± 0.15
20,AGGGGAAATAAAATATAAATTATCATATATATATAT [XGTACX_negctrl_site366],9.94 ± 0.21
21,TATAATGAGGATAATAGTACATATGAATACAAAAAA [XGTACX_site3665],8.86 ± 0.45
22,AAAATATATATGTATGTTTATATGTTTATATATATT [XGTACX_negctrl_site337],8.18 ± 0.49
23,ATAATATAGAAACACACACACATATATATATACATT [CACACA_site555],8.71 ± 0.29
24,AAATTAAATGTAAGCACACATAAATTATACTCATAT [CACACA_site5782],8.36 ± 0.33
25,AATTATTTACCCTATACACACAAAACACGCTAAAAA [CACACA_site1211],8.79 ± 0.43
26,TATACTTTATATATTTTGTATATATATTTTTTTTAT [TGCATGCA_negctrl_site530],8.43 ± 0.31
27,ATACAATGATATATACATATATATATATATATATAT [TGCATGCA_negctrl_site359],10.2 ± 0.49
28,AAAAATATAATATAATGTACACAAAAAAAAAAAATC [XGTACX_site1427],8.73 ± 0.49

row,Sequence,gcPBM binding intensity (ln)
1,CATTTAAAATTTGTTTGTACATATATATATATATAT [XGTACX_site6729],10.2 ± 0.26
2,AAAATAAAAATAAAAGCACACATAAATATATATATA [CACACA_site8409],9.64 ± 0.28
3,TATTCGTGCAATAATAGTACACTTATAAATTATTCA [XGTACX_site8993],8.595 ± 0.064
4,TTTTTTTTTTTTTCAAGTACATATATATATATATAA [XGTACX_site2098],8.44 ± 0.45
5,AACAAGAAAAAAAAAAAAAAAAAAAAAAAATATTTT [XGTACX_negctrl_site428],8.13 ± 0.3
6,ATAAATATAGGACACACACACATATTATATATATAT [CACACA_site5658],9.65 ± 0.12
7,TCCTACATATTATAGTGTACATTTTCATGTTCATAT [XGTACX_site4308],8.62 ± 0.39
8,TTCTTTGTTTTTTTTTTTTTTTTAAAAGATAATATT [XGTACX_negctrl_site381],8.43 ± 0.25
9,AAATGTATATATGTATGTACATATATATATATATAT [XGTACX_site5778],10 ± 0.35
10,TATTATATGTATTGCACACCTTCAACAACTACTTCT [CACACA_site655],9.03 ± 0.14
11,ATAAATTGAAGTAAATTTGACCTTTTTTTTTTTTTT [GTGCAC_negctrl_site354],8.31 ± 0.27
12,AAGTACCATATAGGCACACATATATATATATATATA [CACACA_site3282],10.2 ± 0.34
13,TATTCCTTCTACAATTAAATAATTATAATAAATATA [GTGCAC_negctrl_site26],8.46 ± 0.46
14,GAAAAAAAAAAAAAAAAACACACGGTACATTCAAAG [CACACA_site303],8.5 ± 0.58
15,AAAAAAAACGGACACACACACATACAAAATATATAT [CACACA_site4910],8.7 ± 0.38
16,ATATTCATATATACTTCACACACATTTTATCATTCA [CACACA_site8784],8.71 ± 0.39
17,ATGATGTGCAAGAGTAGTACACAATTTTGGGTTTAT [XGTACX_site501],8.76 ± 0.39
18,ATAATATAAATACAAACACACAATTGCGTCCACATT [CACACA_site5039],8.82 ± 0.38
19,ATATAATAATAAGGCACACAAATTAAAATATAAAAA [CACACA_site3710],8.79 ± 0.35
20,AAAAAAAAAAAAAATTCACACACATATAAAAAATTA [CACACA_site8140],8.31 ± 0.47
21,ATAAAAAAAGGACACACACACATATATATATATATA [CACACA_site5662],10.2 ± 0.42
22,ATAAATATACATTATACCGACCATGTGGATATTATA [XGTACX_negctrl_site241],8.43 ± 0.49
23,CATATATATATATATTGTACAAGATTGTTTTTTTAT [XGTACX_site3913],8.76 ± 0.35
24,TAAAAGTTCACCTGTACACACATATAAATATGTACA [CACACA_site6901],8.47 ± 0.33
25,TAATTATTTTCGGTACGTACTAATGTATATATAATT [XGTACX_site3895],8.67 ± 0.42
26,AACTTTTAGAAGAACACACACATATAGATTATGACC [CACACA_site6256],8.8 ± 0.26
27,TATGAACACCCAAATACACACACTCAAAAAAAAAAA [CACACA_site5466],8.4 ± 0.32
